Compound activity: PubChem, National Center for Advancing Translational Sciences (NCATS)
ELG1 genotoxic: induces genotoxicity in HEK293T cells with luciferase-tagged ELG1; HEK293T ELG1-luciferase reporter, luminescence, 16 h; Potency, µM (titrated, usually from 46 µM), usual class: activators; actives 1.3% (n = 330,000); AID 504466; note: nearly all actives have a fitted effect of over 60% in size
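Reporter readout depends on ELG1 protein level, which increases with genetic stress. After 16 hr compound exposure at 37 °C, luciferase activity was quantified using ONE-Glo.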
FLuc modulator: inhibits or activates purified firefly luciferase, miR-21 counter-screen; purified FLuc, Km substrates, luminescence inhibition; Potency, µM (top dose mostly 57.5 µM), most hits filed as inhibitors; actives 6.9% (n = 360,000); note: nearly all actives have a fitted effect of over 55% in size
Target sequence (P08659 whole entry, looked up): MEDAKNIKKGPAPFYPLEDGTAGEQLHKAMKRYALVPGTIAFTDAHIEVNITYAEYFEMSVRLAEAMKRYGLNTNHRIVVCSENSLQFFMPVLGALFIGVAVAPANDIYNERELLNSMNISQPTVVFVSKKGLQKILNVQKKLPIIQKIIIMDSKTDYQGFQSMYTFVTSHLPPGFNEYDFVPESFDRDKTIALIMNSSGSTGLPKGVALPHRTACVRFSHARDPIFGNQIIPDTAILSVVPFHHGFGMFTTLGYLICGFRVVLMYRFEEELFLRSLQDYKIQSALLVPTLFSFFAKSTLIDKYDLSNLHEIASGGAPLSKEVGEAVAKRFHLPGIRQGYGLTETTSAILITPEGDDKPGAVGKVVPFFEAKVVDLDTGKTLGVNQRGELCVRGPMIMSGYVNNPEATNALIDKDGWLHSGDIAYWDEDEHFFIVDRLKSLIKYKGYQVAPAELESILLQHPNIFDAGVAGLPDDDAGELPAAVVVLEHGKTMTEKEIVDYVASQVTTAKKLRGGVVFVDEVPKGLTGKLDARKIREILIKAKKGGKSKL
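Purified P. pyralis luciferase (10nM final) with 10uM D-luciferin and 10uM ATP (Km levels) in 50mM Tris acetate pH 7.5, 10mM Mg acetate, 0.01% Tween-20, 0.05% BSA; qHTS 6-point titration, ~60 µM downward; luminescence read.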
ELG1 DNA repair: inhibitors of ELG1-dependent DNA repair in HEK293T cells. HEK293T ELG1-luciferase reporter, luminescence, 16 h; DNA damage induced by 5-fluorouridine. Potency, µM (doses to about 46.1 µM), actives largely listed as inhibitors. actives 2.3% (n = 330,000). AID 504467; note: nearly all actives have a fitted effect of over 55% in size
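DMSO vehicle served as the neutral condition. Each well held 2,000 cells given 5-fluorouridine plus compound; after 16 hr at 37 °C/5% CO2, ONE-Glo was added and luciferase measured 30 min later.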
Rab9 promoter act: activates the Rab9 promoter | Huh7 Rab9 promoter-luciferase reporter, luminescence, 24 h | actives 2.8% (n = 320,000) | Potency, µM (top dose mostly 9.22 µM), most hits filed as activators; note: nearly all actives have a fitted effect of over 60% in size
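Huh7 cells stably carrying Rab9 promoter–luciferase reporter, plated 1500 cells/well, compound added after 2 h and incubated 24 h at 37 °C; luciferase luminescence then read after 10 min with detection reagent.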
SMN2 splice enh: enhancers of SMN2 splice variant expression; HEK293 SMN2-luciferase splicing reporter, luminescence, 30-36 h; Potency, µM (highest dose often 46.1 µM), most hits filed as activators; actives 2.8% (n = 210,000); note: nearly all actives have a fitted effect of over 55% in size
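qHTS luciferase splicing reporter: luminescence rises when SMN2 exon 7 is included in transfected HEK293 cells. Compound exposure lasted 30-36 h at 37C, with 4.5 mM final sodium butyrate as control, followed by a ONE-Glo read.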
NPC1 prom act: activates the NPC1 promoter; Huh7 NPC1 promoter luciferase reporter, 24 h; Potency, µM (series often up to 9.22 µM), most hits filed as activators; actives 2.4% (n = 320,000); AID 485313; note: nearly all actives have a fitted effect of over 60% in size
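Readout is luciferase luminescence, reflecting NPC1 promoter activation in stably transfected Huh7 cells after 24 h compound exposure at 37 °C in reduced-serum medium with 10% FBS.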
Of the large screens only hits and unclear results are named; the others gave an inactive call. An excerpt weighted towards active compounds, which were near 9.2% of everything screened. Calls come from the whole dose curve; as a rule, active = well fitted curve in the direction sought with a large enough effect; inconclusive = small, poorly fitted or top-dose-only effect, or another doubt; inactive = no such curve, though single readings can be large; an effect the other way counts as inactive or inconclusive.

CCOc1ccc(-n2c(C)nc3cc(C(=O)NCC4CCCO4)ccc32)cc1 (stereo not drawn)	none (no result: SMN2 splice enh)
COc1ccccc1C(=O)/C=C/c1ccc(N2CCCCC2)c([N+](=O)[O-])c1	ELG1 genotoxic inconclusive, FLuc modulator 6µM, ELG1 DNA repair inconclusive, Rab9 promoter act inconclusive, NPC1 prom act inconclusive
CC(C)(C)c1ccc(C(=O)NNC(=O)c2ccncc2)cc1	FLuc modulator 19µM (no result: SMN2 splice enh)
COc1ccccc1C(=O)NCCC(=O)N1CCN(c2cccc(C(F)(F)F)c2)CC1	none (no result: SMN2 splice enh)
Cc1ccc(-c2nc3ccccc3[nH]2)cc1NC(=O)c1ccco1	FLuc modulator 15.1µM (no result: SMN2 splice enh)
O=C1C2=C(S[C@@H]3O[C@H](CO)[C@@H](O)[C@H](O)[C@H]3O2)C(=O)c2ccccc21	none (no result: ELG1 genotoxic, FLuc modulator, ELG1 DNA repair, Rab9 promoter act, NPC1 prom act)
CCN1CCN(C(=O)c2nn(-c3ccc(C)cc3)c(=O)c3c2c2ccccc2n3C)CC1	SMN2 splice enh 25µM
COc1ccc(C2CC(c3ccc4ccccc4c3)=NN2C(=O)COC(=O)C2CCC(=O)N2)cc1 (stereo not drawn)	ELG1 genotoxic inconclusive, FLuc modulator 24µM, ELG1 DNA repair inconclusive, Rab9 promoter act 1.1µM, SMN2 splice enh 14µM, NPC1 prom act 1.6µM
Cc1cc(NC(=O)CSc2nc3c(cc2C#N)CCC3)no1	ELG1 genotoxic 4.1µM, FLuc modulator inconclusive, ELG1 DNA repair inconclusive, Rab9 promoter act 0.5µM, NPC1 prom act 0.5µM (no result: SMN2 splice enh)
CC(=O)c1cnc2cc(-c3cccc(Br)c3)nn2c1C	FLuc modulator inconclusive, ELG1 DNA repair inconclusive, Rab9 promoter act 2µM, SMN2 splice enh 11.2µM, NPC1 prom act 2.82µM
CCCCCSc1nc(N2CCOCC2)c2c(c1C#N)CC(C)(C)OC2	none
CCOC(=O)Cn1c(=O)c2c(nc3n2CCN3c2ccc(CC)cc2)n(C)c1=O	FLuc modulator 13µM (no result: ELG1 genotoxic, ELG1 DNA repair, Rab9 promoter act, SMN2 splice enh, NPC1 prom act)
CCOC(=O)C1CCN(C(=O)c2nn(-c3ccc(C)cc3)c(=O)n(C)c2=O)CC1	none (no result: ELG1 genotoxic, ELG1 DNA repair, Rab9 promoter act, SMN2 splice enh, NPC1 prom act)
CC1(c2ccc([N+](=O)[O-])cc2)Nc2ccccc2S1 (stereo not drawn)	ELG1 genotoxic inconclusive, FLuc modulator 21µM, ELG1 DNA repair inconclusive, Rab9 promoter act inconclusive, NPC1 prom act inconclusive (no result: SMN2 splice enh)
COc1ccc(N=C2SCC(=O)N2Cc2ccccc2)cc1	ELG1 DNA repair inconclusive
Cc1ccc(S(=O)(=O)N2CCc3cc(C(=O)Nc4c(F)cccc4F)ccc32)cc1	none (no result: ELG1 genotoxic, ELG1 DNA repair, Rab9 promoter act, NPC1 prom act)
NC(=O)C1=C[C@H](C2CCCCC2)C[C@H](OCc2ccc(CO)cc2)O1	ELG1 genotoxic 2.91µM, FLuc modulator 10.7µM, ELG1 DNA repair inconclusive, Rab9 promoter act 3.16µM, NPC1 prom act 2.51µM (no result: SMN2 splice enh)
CCS(=O)(=O)N1CCc2cc(C(=O)NCCc3ccccc3)ccc21	none (no result: ELG1 genotoxic, ELG1 DNA repair, Rab9 promoter act, SMN2 splice enh, NPC1 prom act)
CCn1c(/C=C/c2ccc(O)cc2)nc2ccccc2c1=O	ELG1 DNA repair inconclusive (no result: SMN2 splice enh)
Clc1cccc(N2CCN(c3nc4ccccc4n4cnnc34)CC2)c1	none (no result: ELG1 genotoxic, ELG1 DNA repair, Rab9 promoter act, NPC1 prom act)
COc1ccc(Cc2nc(-c3cccs3)no2)cc1	ELG1 genotoxic inconclusive, FLuc modulator 15µM, ELG1 DNA repair inconclusive, Rab9 promoter act inconclusive, SMN2 splice enh inconclusive, NPC1 prom act inconclusive
Cc1nc2ccc(C(=O)Nc3ccc4nc[nH]c4c3)cc2[nH]1	FLuc modulator inconclusive (no result: SMN2 splice enh)
COc1ccccc1N1CCN(c2nc(-c3ccc(C)cc3)nc3ccccc23)CC1	none (no result: ELG1 genotoxic, ELG1 DNA repair, Rab9 promoter act, SMN2 splice enh, NPC1 prom act)
CCCCOc1ncnc2c1[nH]c1ccc(OC)cc12	ELG1 genotoxic inconclusive, FLuc modulator 1.7µM, ELG1 DNA repair inconclusive, Rab9 promoter act 1.4µM, SMN2 splice enh inconclusive, NPC1 prom act 0.56µM
CCN(CC)C(=S)SCC(=O)c1ccccc1	ELG1 genotoxic inconclusive, FLuc modulator 12µM, ELG1 DNA repair inconclusive, Rab9 promoter act 2.82µM, SMN2 splice enh 12.6µM, NPC1 prom act 2.24µM
COC(=O)c1sccc1-c1ccc(/C=N/OC(=O)c2cccs2)o1	FLuc modulator 5.36µM (no result: SMN2 splice enh)
O=C(CNC(=O)c1ccc(Br)o1)NNC(=O)c1ccccc1O	none (no result: SMN2 splice enh)
Cc1noc(C)c1COc1ccccc1C(=O)N1CCN(c2cccc(C(F)(F)F)c2)CC1	none (no result: SMN2 splice enh)
Cc1ccc(C)c(NC(=O)N2CCN(C(=O)c3nsc4ccccc34)CC2)c1	none (no result: ELG1 genotoxic, ELG1 DNA repair, Rab9 promoter act, SMN2 splice enh, NPC1 prom act)
CN(C)S(=O)(=O)c1ccc(C(=O)Nc2nc(-c3cccs3)cs2)cc1	ELG1 DNA repair 11.6µM
CSc1ccccc1C(=O)N1CCN(c2cccc(Cl)c2)CC1	ELG1 DNA repair 21µM
O=C(C[C@H]1C/C=C\CC[C@@H](Cc2ccc(F)cc2)C(=O)OC[C@H]2CCCN2C1=O)N[C@H](CO)Cc1ccccc1	ELG1 DNA repair 23µM (no result: FLuc modulator, Rab9 promoter act, SMN2 splice enh, NPC1 prom act)
CCOC(=O)c1scc(-c2ccccc2)c1S(=O)(=O)N1CCN(c2ccccc2OC)CC1	none (no result: ELG1 genotoxic, ELG1 DNA repair, Rab9 promoter act, SMN2 splice enh, NPC1 prom act)
O=C(NC1CC1)C1=C[C@@H](C2CCCCC2)C[C@@H](OCc2ccc(CO)cc2)O1	FLuc modulator inconclusive, ELG1 DNA repair inconclusive (no result: SMN2 splice enh)
N#C/C(=C\c1ccc(N2CCOCC2)cc1)c1ccccc1	ELG1 genotoxic 4.1µM, FLuc modulator inconclusive, ELG1 DNA repair inconclusive, Rab9 promoter act 1µM, SMN2 splice enh 3.2µM, NPC1 prom act 2.8µM
